Results taken from PubChem BioAssay (Tox21).
“And” between values parts separate entries of the source, which are not always exact repeats. Identical values can stand only once. Inconclusive results are not listed. Where a call stands in place of a potency, no number is given. Some structures have more than one record in an assay (separate samples or runs), and their calls can disagree. The source made the active and inactive calls. Calls follow the shape of the dose curve; as a rule, active = well fitted activation curve with a large enough effect in the repeat runs; inconclusive = weak or mixed curves; inactive = flat fitted curve, though single readings scatter.

Assay: A CellTox Green Cytotoxicity Assay to monitor cytotoxicity in HEK293 cells - 32 hour (AID 1224881); also: nearly all actives have a fitted effect of over 40% in size
Conditions: CellTox Green fluorescence; series mostly up to 76.8 µM
How it was run: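 Each value comes from one timepoint of a single continuous run in which HEK293 cells with CellTox Green were exposed to compound for up to 40 h at 37 C, dye fluorescence rising with cell death.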
Potency is read from the fitted curve at half-maximal effect.

SMILES | Potency
S=c1[nH]c2ccccc2[nH]1 | inactive
CCCCC(C#N)(Cn1cncn1)c1ccc(Cl)cc1 (stereo not drawn) | inactive
O=P(OCCCl)(OCCCl)OCCCl | inactive
COc1ccc(O)c(C(C)(C)C)c1 | inactive
CC(C)Nc1nc(Cl)nc(NC(C)C)n1 | inactive
COP(=S)(OC)Oc1ccc(Sc2ccc(OP(=S)(OC)OC)cc2)cc1 | inactive
Brc1ccc(Br)cc1 | inactive
OC(c1ccc(Cl)cc1)(c1cncnc1)c1ccccc1Cl (stereo not drawn) | 25 µM (active) and inactive
C[C@]12CCC(=O)C=C1CC[C@@H]1[C@@H]2CC[C@@]2(C)[C@H]1CC[C@]2(C)O | 44 µM (active) and inactive
COP(=S)(OC)SCn1nnc2ccccc2c1=O | inactive
CC(C)(c1ccc(OCC2CO2)cc1)c1ccc(OCC2CO2)cc1 (stereo not drawn) | inactive
CCOP(=O)(O)OCC (tested in a mixture with another compound) | inactive and 24.3 µM (active)
CSc1nc(NC(C)C)nc(NC(C)C)n1 | inactive
CC1(C)C(C(=O)OC(C#N)c2cccc(Oc3ccccc3)c2)C1(C)C (stereo not drawn) | inactive
CCCCOCC1CO1 (stereo not drawn) | inactive and 19.5 µM (active)
CNC(=O)Oc1cccc2c1OC(C)(C)C2 | inactive
CNC(=S)S | inactive
CC(C)=CC1C(C(=O)OCc2cccc(Oc3ccccc3)c2)C1(C)C (stereo not drawn) | inactive

SMILES | Potency
O=C1C(Cl)=C(Cl)C(=O)c2ccccc21 | 6.19 µM (active) and 6.17 µM (active)
CCOP(=S)(OCC)SCSC(C)(C)C | inactive
OCCOCCO | inactive
COc1ccc(C=O)cc1OC | inactive
CCCCSP(=O)(SCCCC)SCCCC | inactive
Cn1c(-c2ccccc2)cc(-c2ccccc2)[n+]1C | inactive
Cc1cccc(N=Nc2ccc(N(C)C)cc2)c1 | inactive
C=CC(Cl)CCl (stereo not drawn) | inactive
CC(C)(C#N)N=NC(C)(C)C#N | inactive
CCCCOCCOC(C)=O | inactive
O=[N+]([O-])c1ccc(Nc2ccccc2)cc1 | inactive
C=C(C)C#N | inactive
N#CCCCCC#N | inactive
CS(=O)(=O)NC(=O)c1cc(Oc2ccc(C(F)(F)F)cc2Cl)ccc1[N+](=O)[O-] | inactive
CCC[CH2][Sn]([Cl])([CH2]CCC)[CH2]CCC | 618 nM (active) and 776 nM (active)
O=S(=O)(O)C(F)(F)C(F)(F)C(F)(F)C(F)(F)C(F)(F)C(F)(F)C(F)(F)C(F)(F)F | 33 µM (active) and inactive and 21.9 µM (active)
N#CC(c1ccccc1)c1ccccc1 | inactive

Assay: A CellTox Green Cytotoxicity Assay to monitor cytotoxicity in HepG2 cells - 0 hour (AID 1224882); also: nearly all actives have a fitted effect of over 35% in size
Conditions: CellTox Green fluorescence; series mostly up to 76.8 µM
How it was run: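 Continuous culture of HepG2 cells with a membrane-impermeant DNA dye; rising fluorescence marks dead cells. Compound exposure lasted up to 40 h at 37 C, with reads every 8 h from 0 h.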

SMILES | Potency
S=c1[nH]c2ccccc2[nH]1 | inactive
CCCCC(C#N)(Cn1cncn1)c1ccc(Cl)cc1 (stereo not drawn) | inactive
O=P(OCCCl)(OCCCl)OCCCl | inactive
COc1ccc(O)c(C(C)(C)C)c1 | inactive
CC(C)Nc1nc(Cl)nc(NC(C)C)n1 | inactive
COP(=S)(OC)Oc1ccc(Sc2ccc(OP(=S)(OC)OC)cc2)cc1 | inactive
Brc1ccc(Br)cc1 | inactive
OC(c1ccc(Cl)cc1)(c1cncnc1)c1ccccc1Cl (stereo not drawn) | inactive
ClCc1ccccn1 | inactive
C[C@]12CCC(=O)C=C1CC[C@@H]1[C@@H]2CC[C@@]2(C)[C@H]1CC[C@]2(C)O | 19.7 µM (active) and inactive
COP(=S)(OC)SCn1nnc2ccccc2c1=O | inactive
CC(C)(c1ccc(OCC2CO2)cc1)c1ccc(OCC2CO2)cc1 (stereo not drawn) | inactive
CCOP(=O)(O)OCC (tested in a mixture with another compound) | inactive
CSc1nc(NC(C)C)nc(NC(C)C)n1 | inactive
CC1(C)C(C(=O)OC(C#N)c2cccc(Oc3ccccc3)c2)C1(C)C (stereo not drawn) | inactive
CCCCOCC1CO1 (stereo not drawn) | inactive and 38.9 µM (active)
CNC(=O)Oc1cccc2c1OC(C)(C)C2 | inactive
CNC(=S)S | inactive
Cc1ccc(N=CN(C)C=Nc2ccc(C)cc2C)c(C)c1 | inactive

SMILES | Potency
CC(C)=CC1C(C(=O)OCc2cccc(Oc3ccccc3)c2)C1(C)C (stereo not drawn) | inactive
O=C1C(Cl)=C(Cl)C(=O)c2ccccc21 | inactive
CCOP(=S)(OCC)SCSC(C)(C)C | inactive
OCCOCCO | inactive
COc1ccc(C=O)cc1OC | inactive
CCCCSP(=O)(SCCCC)SCCCC | inactive
Cn1c(-c2ccccc2)cc(-c2ccccc2)[n+]1C | inactive
Cc1cccc(N=Nc2ccc(N(C)C)cc2)c1 | inactive
C=CC(Cl)CCl (stereo not drawn) | inactive
CC(C)(C#N)N=NC(C)(C)C#N | inactive
CCCCOCCOC(C)=O | inactive
O=[N+]([O-])c1ccc(Nc2ccccc2)cc1 | inactive
C=C(C)C#N | inactive
N#CCCCCC#N | inactive
CS(=O)(=O)NC(=O)c1cc(Oc2ccc(C(F)(F)F)cc2Cl)ccc1[N+](=O)[O-] | inactive
CCC[CH2][Sn]([Cl])([CH2]CCC)[CH2]CCC | inactive
CCOP(=S)(OCC)OP(=S)(OCC)OCC | inactive
O=S(=O)(O)C(F)(F)C(F)(F)C(F)(F)C(F)(F)C(F)(F)C(F)(F)C(F)(F)C(F)(F)F | inactive
N#CC(c1ccccc1)c1ccccc1 | inactive
